Test results taken from PubChem BioAssay (NCI).
About 83,000 compounds went through this panel and 20% of them were active in at least one assay; those are over-represented in the sample as a whole.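 Interpretation: 100, growth as untreated; towards 0, rising growth inhibition; 0, no net growth; 0 to -100, cell death. Compounds scoring below 10 were considered active.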 Calls of active or inactive are those of the source.

How the values were obtained:
Experiment in all cases: NCI-60 one-dose screen, 48 h (100 = growth as untreated, 0 = no growth, -100 = all killed)
SK-MEL-2 melanoma = details: 10 µM
EKVX NSCLC = details: 10 µM unless noted
SN12C renal = details: 10 µM unless noted
UO-31 renal = details: 10 µM unless noted
TK-10 renal = details: 10 µM unless noted
ACHN renal = details: 10 µM unless noted
A498 renal = details: 10 µM unless noted
CCRF-CEM leukemia = details: 10 µM unless noted
MOLT-4 leukemia = details: 10 µM unless noted
SR leukemia = details: 10 µM unless noted
OVCAR-8 ovarian = details: 10 µM unless noted
OVCAR-5 ovarian = details: 10 µM unless noted
OVCAR-4 ovarian = details: 10 µM unless noted
SK-OV-3 ovarian = details: 10 µM unless noted
IGROV1 ovarian = details: 10 µM unless noted
OVCAR-3 ovarian = details: 10 µM unless noted
HS 578T breast = details: 10 µM
NCI/ADR-RES ovarian = details: 10 µM unless noted
RPMI-8226 leukemia = details: 10 µM unless noted
CAKI-1 renal = details: 10 µM unless noted

Measured: growth

Nc1nc(=S)c2ncn(C3OC(COC(=O)c4ccc(Cl)cc4)C(OC(=O)c4ccc(Cl)cc4)C3OC(=O)c3ccc(Cl)cc3)c2[nH]1 (centres undefined)
inactive: SK-MEL-2 melanoma 94.5% | EKVX NSCLC 71.4% | SN12C renal 92.7% | UO-31 renal 79.4% | TK-10 renal 91.3% | ACHN renal 98.2% | A498 renal 75% | CCRF-CEM leukemia 12.7% | MOLT-4 leukemia 65.1% | SR leukemia 72.8% | OVCAR-8 ovarian 129% | OVCAR-5 ovarian 91.9% | OVCAR-4 ovarian 86.2% | SK-OV-3 ovarian 43.5% | IGROV1 ovarian 93.5% | OVCAR-3 ovarian 81% | NCI/ADR-RES ovarian 103%
active: HS 578T breast -29%

NC1=Nc2ccccc2N(O)N1
inactive: SK-MEL-2 melanoma 89.2% | EKVX NSCLC 95.4% | SN12C renal 99.1% | UO-31 renal 88.4% | TK-10 renal 94.7% | ACHN renal 100% | CCRF-CEM leukemia 105% | MOLT-4 leukemia 99.4% | SR leukemia 105% | RPMI-8226 leukemia 107% | OVCAR-8 ovarian 104% | OVCAR-5 ovarian 92.4% | OVCAR-4 ovarian 99.8% | SK-OV-3 ovarian 90.9% | IGROV1 ovarian 105% | OVCAR-3 ovarian 111% | HS 578T breast 97.3% | NCI/ADR-RES ovarian 103%

Clc1nc(Cl)c2ncn(CC#CCn3cnc4c(Cl)nc(Cl)nc43)c2n1
active: EKVX NSCLC -39.3% | SN12C renal 3.09% | TK-10 renal -31.5% | ACHN renal -53.3% | CAKI-1 renal -96.5% | CCRF-CEM leukemia -62.2% | MOLT-4 leukemia 1.03% | SR leukemia -52.6% | RPMI-8226 leukemia -56.6% | OVCAR-8 ovarian -34.8% | OVCAR-5 ovarian -2.99% | OVCAR-4 ovarian -70.8% | IGROV1 ovarian -75.4% | OVCAR-3 ovarian -90.9%
inactive: SK-MEL-2 melanoma 65.3% | SK-OV-3 ovarian 87.5% | NCI/ADR-RES ovarian 59.8%

Nc1ncnc2c1ccn2-c1cccc(NC(=O)c2ccc(N3CCOCC3)c(C(F)(F)F)c2)c1
inactive: SK-MEL-2 melanoma 37.7% | EKVX NSCLC 56% | SN12C renal 47.8% | UO-31 renal 22% | ACHN renal 30.9% | CAKI-1 renal 26.3% | A498 renal 63.3% | CCRF-CEM leukemia 20.5% | MOLT-4 leukemia 47.8% | SR leukemia 51.8% | OVCAR-8 ovarian 24.8% | OVCAR-5 ovarian 72.9% | OVCAR-4 ovarian 104% | SK-OV-3 ovarian 77.3% | IGROV1 ovarian 40.5% | OVCAR-3 ovarian 43.2% | NCI/ADR-RES ovarian 26.2%
active: RPMI-8226 leukemia 4.92%

Nc1cc2c(cc1Br)-c1c(C(=O)O)cccc1C2O (centres undefined)
inactive: SK-MEL-2 melanoma 131% | EKVX NSCLC 88.3% | SN12C renal 109% | UO-31 renal 102% | TK-10 renal 117% | ACHN renal 108% | A498 renal 129% | CCRF-CEM leukemia 124% | MOLT-4 leukemia 115% | SR leukemia 109% | OVCAR-8 ovarian 107% | OVCAR-5 ovarian 102% | OVCAR-4 ovarian 103% | SK-OV-3 ovarian 110% | IGROV1 ovarian 98.6% | OVCAR-3 ovarian 147% | NCI/ADR-RES ovarian 118%

Nc1nc(N)c2cc(CNc3ccc(C(=O)NC(CC(=O)O)C(=O)O)cc3)ccc2n1 (centres undefined)
active: OVCAR-8 ovarian -13.2% | HS 578T breast -20.2%
inactive: SK-MEL-2 melanoma 72.3% | EKVX NSCLC 43.2% | SN12C renal 15.5% | UO-31 renal 35.8% | TK-10 renal 61.2% | ACHN renal 25.9% | A498 renal 19.1% | CCRF-CEM leukemia 23% | MOLT-4 leukemia 32.8% | SR leukemia 13.8% | OVCAR-5 ovarian 30.1% | OVCAR-4 ovarian 50.8% | SK-OV-3 ovarian 47.4% | IGROV1 ovarian 38.7% | OVCAR-3 ovarian 50.5% | NCI/ADR-RES ovarian 17.3%

CC1CCC(n2cnc3c(Cl)ncnc32)O1 (centres undefined)
inactive: SK-MEL-2 melanoma 109% | EKVX NSCLC 94.5% | SN12C renal 110% | UO-31 renal 96.4% | TK-10 renal 88% | ACHN renal 104% | A498 renal 124% | CCRF-CEM leukemia 85.8% | SR leukemia 104% | OVCAR-8 ovarian 91.4% | OVCAR-5 ovarian 93.9% | OVCAR-4 ovarian 104% | SK-OV-3 ovarian 98.6% | IGROV1 ovarian 61.7% | OVCAR-3 ovarian 97.1% | HS 578T breast 88.1% | NCI/ADR-RES ovarian 101%

ClCc1ccc(-c2ccc(Cn3cnc4c(Cl)nc(Cl)nc43)cc2)cc1
inactive: SK-MEL-2 melanoma 46.1% | SN12C renal 26.1% | OVCAR-5 ovarian 57.8% | OVCAR-4 ovarian 21.7% | SK-OV-3 ovarian 87.8% | NCI/ADR-RES ovarian 20.8%
active: EKVX NSCLC -57.9% | TK-10 renal -67.8% | ACHN renal -21% | CAKI-1 renal -98.8% | CCRF-CEM leukemia -31.1% | MOLT-4 leukemia 4.29% | SR leukemia 8.65% | RPMI-8226 leukemia -47.4% | OVCAR-8 ovarian -40% | IGROV1 ovarian -64.4% | OVCAR-3 ovarian -93.1%

O=C(N/N=C/c1ccc(Cl)cc1)c1cc(-c2cc3ccccc3o2)nn1-c1ccccc1
inactive: SK-MEL-2 melanoma 91.2% | EKVX NSCLC 89.6% | SN12C renal 94.9% | TK-10 renal 94.8% | ACHN renal 93.5% | CAKI-1 renal 100% | CCRF-CEM leukemia 95.6% | MOLT-4 leukemia 78% | SR leukemia 87.9% | RPMI-8226 leukemia 47.6% | OVCAR-8 ovarian 93.7% | OVCAR-5 ovarian 101% | OVCAR-4 ovarian 87.3% | SK-OV-3 ovarian 94% | IGROV1 ovarian 65.9% | OVCAR-3 ovarian 106% | NCI/ADR-RES ovarian 93.4%

CCN(CC)CCNc1ccc(N=Nc2cnc3ccccc3c2)c2ccccc12
active: SK-MEL-2 melanoma -76.9% | EKVX NSCLC -2.28% | SN12C renal -88.9% | UO-31 renal -94.2% | TK-10 renal -79% | ACHN renal -69.6% | A498 renal -91.5% | CCRF-CEM leukemia -78.2% | MOLT-4 leukemia -49.7% | SR leukemia -53.1% | OVCAR-8 ovarian -90.1% | OVCAR-5 ovarian -86.6% | OVCAR-4 ovarian -25.3% | SK-OV-3 ovarian -77.2% | IGROV1 ovarian -92.8% | OVCAR-3 ovarian -73.2% | HS 578T breast -73.9% | NCI/ADR-RES ovarian -40%

O=C(Nc1ccc(C2=NCCCN2)cc1)c1ccc(C(=O)Nc2ccc(C3=NCCCN3)cc2)nc1
active: HS 578T breast -26.5%
inactive: SK-MEL-2 melanoma 109% | EKVX NSCLC 96% | SN12C renal 99.8% | UO-31 renal 82.6% | TK-10 renal 122% | ACHN renal 107% | A498 renal 127% | CCRF-CEM leukemia 107% | MOLT-4 leukemia 85.8% | SR leukemia 85.2% | OVCAR-8 ovarian 112% | OVCAR-5 ovarian 95.1% | OVCAR-4 ovarian 102% | SK-OV-3 ovarian 106% | IGROV1 ovarian 107% | OVCAR-3 ovarian 101% | NCI/ADR-RES ovarian 102%

CC(=O)OC1Oc2ccccc2-c2oc(=O)c(-c3cc4ccc(N(C)C)cc4oc3=O)cc21 (centres undefined)
active: CCRF-CEM leukemia 6.68% | MOLT-4 leukemia -28.3% | SR leukemia -19.9% | RPMI-8226 leukemia -20.5% | HS 578T breast -3.16%
inactive: SK-MEL-2 melanoma 46.7% | EKVX NSCLC 35.3% | SN12C renal 72% | TK-10 renal 12.2% | ACHN renal 47.4% | CAKI-1 renal 46.1% | A498 renal 14.2% | OVCAR-8 ovarian 37.1% | OVCAR-5 ovarian 26.3% | OVCAR-4 ovarian 39.1% | SK-OV-3 ovarian 48.1% | OVCAR-3 ovarian 43% | NCI/ADR-RES ovarian 38.9%

Clc1nc(Cl)c2ncn(C/C=C\Cn3cnc4c(Cl)nc(Cl)nc43)c2n1
active: EKVX NSCLC -68% | SN12C renal -11.3% | TK-10 renal -45.6% | ACHN renal -94.5% | CAKI-1 renal -97.2% | A498 renal -18.2% | CCRF-CEM leukemia -73.4% | MOLT-4 leukemia -55.4% | SR leukemia -48.2% | RPMI-8226 leukemia -61.2% | OVCAR-8 ovarian -57.4% | OVCAR-5 ovarian -9.17% | OVCAR-4 ovarian -89.2% | IGROV1 ovarian -82.3% | OVCAR-3 ovarian -97% | HS 578T breast -41.5%
inactive: SK-MEL-2 melanoma 23.5% | SK-OV-3 ovarian 32.8% | NCI/ADR-RES ovarian 30.1%

COC(=O)[C@@H](C)CNS(=O)(=O)N(c1cc(C(F)(F)F)cc(C(F)(F)F)c1)C1CCN(Cc2ccc(F)cc2)CC1
inactive: SK-MEL-2 melanoma 81.7% | EKVX NSCLC 74.6% | SN12C renal 36.8% | UO-31 renal 44% | TK-10 renal 89% | ACHN renal 86.4% | A498 renal 66% | CCRF-CEM leukemia 56.6% | MOLT-4 leukemia 58.2% | SR leukemia 26.7% | OVCAR-8 ovarian 67.3% | OVCAR-5 ovarian 76.1% | OVCAR-4 ovarian 73.4% | SK-OV-3 ovarian 76.2% | IGROV1 ovarian 54.7% | OVCAR-3 ovarian 56.7% | NCI/ADR-RES ovarian 51%

CCCC(=O)OCC1OC(n2cnc3c(=S)nc[nH]c32)C(OC(=O)CCC)C1OC(=O)CCC (centres undefined)
active: TK-10 renal 6.59% | OVCAR-8 ovarian -8.32%
inactive: SK-MEL-2 melanoma 12.5% | EKVX NSCLC 69.3% | SN12C renal 49.9% | UO-31 renal 32.6% | ACHN renal 41.5% | A498 renal 30.8% | CCRF-CEM leukemia 24.6% | MOLT-4 leukemia 18.6% | SR leukemia 24% | OVCAR-5 ovarian 46.2% | OVCAR-4 ovarian 31.3% | SK-OV-3 ovarian 21% | IGROV1 ovarian 14.7% | OVCAR-3 ovarian 22.7% | HS 578T breast 47.7% | NCI/ADR-RES ovarian 48.3%

O=CC(OC(=O)c1ccccc1)C(OC(=O)c1ccccc1)C(COC(c1ccccc1)(c1ccccc1)c1ccccc1)OC(=O)c1ccccc1 (centres undefined)
inactive: SK-MEL-2 melanoma 96.7% | EKVX NSCLC 88.8% | SN12C renal 61.8% | UO-31 renal 19.8% | TK-10 renal 77.8% | ACHN renal 60% | A498 renal 122% | OVCAR-5 ovarian 61% | OVCAR-4 ovarian 89.9% | SK-OV-3 ovarian 98.8% | OVCAR-3 ovarian 21.4% | HS 578T breast 51.8% | NCI/ADR-RES ovarian 92.8%
active: CCRF-CEM leukemia -18.6% | MOLT-4 leukemia -14.6% | SR leukemia -12.9% | OVCAR-8 ovarian -17.6% | IGROV1 ovarian -38.5%

O=C(c1ccccc1)C(c1ccccc1)N1CCOCC1 (centres undefined)
inactive: SK-MEL-2 melanoma 91.1% | EKVX NSCLC 99% | SN12C renal 101% | UO-31 renal 86.9% | TK-10 renal 90% | ACHN renal 106% | A498 renal 111% | CCRF-CEM leukemia 91.2% | SR leukemia 95.6% | RPMI-8226 leukemia 101% | OVCAR-8 ovarian 105% | OVCAR-5 ovarian 105% | OVCAR-4 ovarian 108% | IGROV1 ovarian 104% | OVCAR-3 ovarian 101% | NCI/ADR-RES ovarian 98.6%
